HT1080-NT tox: qHTS for induction of synthetic lethality in tumor cells producing 2HG: qHTS for the HT-1080-NT fibrosarcoma cell line; HT-1080-NT fibrosarcoma viability, CellTiter-Glo ATP luminescence, 48 h; Potency, µM (series often up to 46.1 µM), without a hit: at the top dose activity, negative = less viability, hits mostly cytotoxic; 360,000 tested, 1.6% active;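 note: NT is the 2HG producing partner of a matched IDH1 knockdown line; potency is the fitted concentration of half-maximal effect; 0% = DMSO-treated cells and -100% = media-only wells without cells; nearly all actives have a fitted effect of over 55% in size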
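750 cells/well, RPMI + 5% FBS; 2 h settle, compound pin-transfer, 48 h at 37 degrees C. CellTiter-Glo 10 min RT, luminescence. Normalized to DMSO and media-only wells.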
TDP1 cell noCPT: qHTS for Inhibitors of human tyrosyl-DNA phosphodiesterase 1 (TDP1): qHTS in cells in absence of CPT | DT40 Tdp1-/- hTDP1 cells, no CPT, ATP luminescence, 48 h | Potency, µM (series often up to 46.2 µM), inactives show at the top dose activity change, negative = growth inhibition, actives largely listed as inhibitors | 420,000 tested, 15% active; note: potency is the fitted concentration of half-maximal effect; nearly all actives have a fitted effect of over 55% in size
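Seeded 400 DT40-hTDP1 cells/well (vehicle DMSO, no 20 nM CPT); pinned compounds; ≥48 hr at 37 °C; CellTiter-Glo luminescence as viability measure.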
IL-1B inflam inh: qHTS for Inhibitors of Inflammasome Signaling: IL-1-beta AlphaLISA Primary Screen | 360,000 tested, 4.7% active | activity change, % at 57.5 µM | THP-1 LPS/ATP IL-1B secretion, AlphaLISA, 16 h; stronger effect = lower value; in the data active = activity change below about -50%; inconclusive = mostly about -30% to -49%
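Secreted IL-1B measured by AlphaLISA bead assay after 16 h compound exposure of THP-1 cells; compounds (final up to 57.5 uM) added 1 h before LPS (250 ng/mL) and ATP (1.25 mM) stimulation; lower signal means less secretion.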
12-LOX inh: Primary qHTS assay for inhibitors of human arachidonate 12S-lipoxygenase (ALOX12): Round 2; Polyunsaturated fatty acid lipoxygenase ALOX12 (Homo sapiens), P18054; purified 12hLO, xylenol orange hydroperoxide absorbance; AID 1671190, 2021; 580,000 tested, 1.1% active; Potency, µM (top dose mostly 108 µM), inactives show at the top dose activity change, negative = inhibition, most hits filed as inhibitors; note: potency is the fitted concentration of half-maximal effect
Target sequence (P18054 whole entry, looked up): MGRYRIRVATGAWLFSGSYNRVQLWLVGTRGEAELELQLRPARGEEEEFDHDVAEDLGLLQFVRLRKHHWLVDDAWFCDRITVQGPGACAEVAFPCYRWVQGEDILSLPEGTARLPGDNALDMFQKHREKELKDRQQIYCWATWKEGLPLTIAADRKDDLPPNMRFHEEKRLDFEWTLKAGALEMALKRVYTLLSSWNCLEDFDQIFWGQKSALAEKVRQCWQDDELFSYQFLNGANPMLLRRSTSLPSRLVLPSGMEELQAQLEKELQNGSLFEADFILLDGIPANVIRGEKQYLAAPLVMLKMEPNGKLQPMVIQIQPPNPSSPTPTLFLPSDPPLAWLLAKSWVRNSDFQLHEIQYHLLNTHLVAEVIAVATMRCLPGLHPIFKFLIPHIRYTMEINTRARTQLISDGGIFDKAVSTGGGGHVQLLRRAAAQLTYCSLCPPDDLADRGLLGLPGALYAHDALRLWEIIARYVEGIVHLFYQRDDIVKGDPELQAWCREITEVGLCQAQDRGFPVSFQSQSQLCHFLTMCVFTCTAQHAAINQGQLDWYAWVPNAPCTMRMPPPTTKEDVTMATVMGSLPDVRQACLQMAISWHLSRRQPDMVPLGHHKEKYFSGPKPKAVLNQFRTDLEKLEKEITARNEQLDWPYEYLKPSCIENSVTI
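Hydroperoxide product was detected by ferrous iron/xylenol orange as the 573 to 405 nm absorbance ratio. Arachidonic acid at 40 uM (final) was turned over for 30 min at room temperature by 150 nM human 12hLO, pH 7.0 Hepes buffer, after 15 min compound preincubation.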
HT1080 IDH1KD tx: qHTS for induction of synthetic lethality in tumor cells producing 2HG: qHTS for the HT-1080-IDH1KD cell line; HT-1080 IDH1 knockdown viability, ATP luminescence, 48 h; Potency, µM (titrated, usually from 46.1 µM), for inactives: at the top dose activity, negative = toxicity, usual class: cytotoxic; 360,000 tested, 2% active; AID 686971, 2013;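 note: potency is the fitted concentration of half-maximal effect; 0% = DMSO wells and -100% = cell-free medium wells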
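Using the IDH1-knockdown HT-1080 line run in the same batch and compound series as the NT line, viability after 48 h at 37 °C was determined by CellTiter-Glo luminescence and expressed as % activity.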
DT40 TDP1 CPT: qHTS for Inhibitors of human tyrosyl-DNA phosphodiesterase 1 (TDP1): qHTS in cells in presence of CPT. chicken DT40 Tdp1-/-;hTDP1 cells + 20 nM CPT, ATP luminescence, 48 h. Potency, µM (titrated, usually from 46.2 µM), for inactives: at the top dose activity change, negative = growth inhibition, actives largely listed as inhibitors. 420,000 tested, 12% active. AID 686979, 2013; note: potency is the fitted concentration of half-maximal effect; nearly all actives have a fitted effect of over 55% in size
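Cell growth measured by CellTiter-Glo luminescence after a minimum 48 h, 37 C compound exposure with 20 nM CPT in Tdp1-knockout DT40 cells stably expressing hTDP1, seeded 400/well; qHTS titration format.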
An asterisk follows results filed as active; i = inactive; ? = inconclusive; · = no result shown; [ ] = remark or other dose. Many of the other results were omitted from the sample, so hits are more common in it than they were. Unless noted, calls come from the whole dose curve; as a rule, active = well fitted curve in the direction sought with a large enough effect; inconclusive = small, poorly fitted or top-dose-only effect, or another doubt; inactive = no such curve, though single readings can be large; an effect the other way counts as inactive or inconclusive. Unless noted, % is set by controls: 0 for no effect and ±100 for the full control effect.

SMILES	HT1080-NT tox	TDP1 cell noCPT	IL-1B inflam inh	12-LOX inh	HT1080 IDH1KD tx	DT40 TDP1 CPT
O=c1c2ccccc2nc(-c2ccc(Br)cc2)n1Cc1ccccc1	-25%	23µM*	17	-8%	16%	8.2µM*
COc1ccc(CCNC(=O)c2ccccc2NC(=O)CN2CCN(c3ccccc3O)CC2)cc1	-11%	10µM*	-29	5%	-14%	?
COCc1nc(CCNC(=O)C(C)Oc2ccccc2)no1 (stereo not drawn)	·	·	·	36%	·	·
Cc1ccc(NC(=O)c2ccc(S(=O)(=O)N3CC(C)CC(C)C3)cc2)cc1S(=O)(=O)N1CCOCC1 (stereo not drawn)	-2%	7.3µM*	-22	0%	-8%	16µM*
Cc1cccc(CSc2nnc([C@@H]3CCCN3C(=O)OC(C)(C)C)o2)c1	-4%	?	?	i	-3%	?
CCOC(=O)C1(C)CCN1C(=O)c1oc2ccccc2c1C (stereo not drawn)	26%	?	40	-3%	1%	?
O=S(Cc1ccc(Br)cc1)Cc1nnc(SCc2ccc(Cl)cc2)n1-c1ccccc1 (stereo not drawn)	-3%	18µM*	-68*	?	-22%	16µM*
Cc1[nH]c2ccccc2c1C(c1c[nH]c2ccccc12)c1c(C)[nH]c2ccccc12	·	16µM*	·	·	·	?
O=C(NCCc1ccccc1)c1cccc2c(-c3cccnc3)coc12	?	-25%	-15	21%	6%	-18%
Cc1cccc(NS(=O)(=O)c2ccc3oc(=O)c4ncn(C)c4c3c2)c1C	·	-7%	·	-18%	·	-5%
Cc1ccc(NC(=O)c2c(C)oc3ccc(O)c(CN4CCCCC4)c23)c(C)c1	·	16µM*	·	?	·	12µM*
C[C@H]1CN([C@@H](C)CO)C(=O)Cc2cc(NC(=O)CCC(F)(F)F)ccc2O[C@H]1CN(C)S(=O)(=O)c1ccc(F)cc1	12µM*	6.5µM*	54	-26%	?	7.3µM*
O=C(CN1C(=O)NC2(CCOCC2)C1=O)NCc1ccc2c(c1)OCO2	·	·	·	4%	·	·
O=C(N/N=C/c1ccc(Cl)cc1Cl)c1ccncc1	2%	0%	-4	0%	-1%	15%
COc1ccc(/C=C/C(=O)OCC(=O)c2cccs2)cc1	·	·	·	17%	·	·
Cc1ccc(SC(C)C(=O)NN=C2CCC(C(C)(C)C)CC2)cc1 (stereo not drawn)	·	·	·	15%	·	·
CC(=O)Nc1ccc(-c2cc(N)n(-c3ccccc3)n2)cc1	6%	-23%	-5	-18%	-5%	-20%
COc1ccc(-c2nnc(SCc3ccccn3)n2C)cc1	-3%	?	11	6%	21%	29µM*
O=C(NC(=S)N1CCCC1)c1ccccc1F	0%	-17%	-4	?	-1%	-7%
CN(Cc1ccccc1)S(=O)(=O)c1ccc(Cl)c(C(=O)NCCc2ccccn2)c1	5%	?	2	0%	-12%	16µM*
Cc1cc(C(F)(F)F)nn1CC(=O)NCC(=O)N1CCCCCNC(=O)CC1c1ccccc1 (stereo not drawn)	·	·	·	36%	·	·
CC(=O)Nc1cccc(NC(=O)Nc2ccc(F)cc2F)c1	18%	?	9	4%	22%	14%
Cc1ccc(NC(=O)CSc2nc3cc(C(=O)NCC4CCCO4)ccc3c(=O)n2CC2CCCO2)cc1 (stereo not drawn)	-13%	?	-6	9%	-9%	?
COc1ccc2cc(CN(Cc3ccco3)C(c3nnnn3C3CCCCC3)C(C)C)c(=O)[nH]c2c1 (stereo not drawn)	1%	?	4	173%	0%	23µM*
